PubChem BioAssay
Active and inactive are the calls of the source.

Assays:
[1] = optical density shifts of acrAB sulA E. coli – strain DRC41, OD650, 48 h, E. coli filamentation inducer project, primary screen (AID 1152); conditions: higher = more signal, called active from +8 up or from −8 down;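 note: E. coli MC1000 strain DRC41 lacking acrAB efflux pump and sulA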
[2] = probe aLefty1 binding on compound microarray – biochemical, small-molecule microarray, 635/667 nm fluorescence, primary screen (AID 1153); conditions: higher = more signal;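 note: score merges spot fluorescence with signal-to-noise ratio from the scanned slide images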
[3] = plasmodial surface anion channel blockers, osmotic lysis – cell-based, P. falciparum Indochina, OD700, 1 h, primary screen (AID 1154); conditions: P. falciparum Indochina infected RBC osmotic lysis, higher = more signal, called active from +8 up or from −8 down
[4] = plasmodial surface anion channel blockers, osmotic lysis – cell-based, P. falciparum Indochina, OD700, 2 h, primary screen (AID 1155);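 note: lysis reports solute entry through the parasite surface anion channel PSAC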; conditions: P. falciparum Indochina infected erythrocytes, higher = more signal, called active from +8 up or from −8 down
[5] = changes in parasitized red cell lysis, either direction – P. falciparum Indochina, OD700, 3 h, PSAC antagonist project, primary screen (AID 1156); conditions: P. falciparum-infected erythrocytes, osmotic lysis, higher = more signal, called active from +8 up or from −8 down
[6] = plasmodial surface anion channel blockers, osmotic lysis – cell-based, P. falciparum Indochina, OD700, 18 h, primary screen (AID 1157); conditions: P. falciparum Indochina infected erythrocytes, osmotic lysis OD700, 18 h; higher = more signal, called active from +8 up or from −8 down
[7] = S6 kinase pathway phospho-S6 level changes – cell-based, A549, cytoblot, luminescence, serum-stimulated, primary screen (AID 1158); conditions: 5 h, higher = more signal;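 note: serum-stimulated A549 lung adenocarcinoma cells; signal is phosphorylated S6 detected by cytoblot immunostaining with HRP secondary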
[8] = molecular target: NADPH oxidase 2 (Homo sapiens) (UniProt P04839); experiment: compounds shifting NOX2 Amplex Red fluorescence – cell-based, HEK293-NOX2, PMA-stimulated, NOX inhibitor project, primary screen (AID 1159); conditions: 45 min, higher = more signal, called active from +8 up or from −8 down; note: test concentration not given here
NADPH oxidase 2 (Homo sapiens), sequence (P04839 whole entry, looked up): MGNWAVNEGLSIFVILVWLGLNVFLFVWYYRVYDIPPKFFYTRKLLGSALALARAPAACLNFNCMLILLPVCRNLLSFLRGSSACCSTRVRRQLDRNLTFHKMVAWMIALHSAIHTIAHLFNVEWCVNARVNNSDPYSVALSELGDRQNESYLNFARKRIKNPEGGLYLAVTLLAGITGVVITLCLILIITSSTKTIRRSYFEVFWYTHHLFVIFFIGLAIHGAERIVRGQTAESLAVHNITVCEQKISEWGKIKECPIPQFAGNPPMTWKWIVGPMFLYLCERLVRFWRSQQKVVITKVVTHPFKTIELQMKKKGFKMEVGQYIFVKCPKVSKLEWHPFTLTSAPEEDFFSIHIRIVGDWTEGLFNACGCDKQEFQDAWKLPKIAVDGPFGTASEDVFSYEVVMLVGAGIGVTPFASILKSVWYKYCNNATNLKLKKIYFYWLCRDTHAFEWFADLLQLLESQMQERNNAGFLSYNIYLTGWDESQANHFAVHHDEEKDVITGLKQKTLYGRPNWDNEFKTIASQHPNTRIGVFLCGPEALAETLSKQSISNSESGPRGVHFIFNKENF

[9] = molecular target: NADPH oxidase 4 (Homo sapiens) (UniProt Q9NPH5); experiment: compounds shifting NOX4 Amplex Red fluorescence – cell-based, HEK293-NOX4, tetracycline-induced, NOX inhibitor project, primary screen (AID 1160); conditions: HEK293-NOX4, Amplex Red H2O2 fluorescence, 45 min; higher = more signal, called active from +8 up or from −8 down
NADPH oxidase 4 (Homo sapiens), sequence (Q9NPH5 whole entry, looked up): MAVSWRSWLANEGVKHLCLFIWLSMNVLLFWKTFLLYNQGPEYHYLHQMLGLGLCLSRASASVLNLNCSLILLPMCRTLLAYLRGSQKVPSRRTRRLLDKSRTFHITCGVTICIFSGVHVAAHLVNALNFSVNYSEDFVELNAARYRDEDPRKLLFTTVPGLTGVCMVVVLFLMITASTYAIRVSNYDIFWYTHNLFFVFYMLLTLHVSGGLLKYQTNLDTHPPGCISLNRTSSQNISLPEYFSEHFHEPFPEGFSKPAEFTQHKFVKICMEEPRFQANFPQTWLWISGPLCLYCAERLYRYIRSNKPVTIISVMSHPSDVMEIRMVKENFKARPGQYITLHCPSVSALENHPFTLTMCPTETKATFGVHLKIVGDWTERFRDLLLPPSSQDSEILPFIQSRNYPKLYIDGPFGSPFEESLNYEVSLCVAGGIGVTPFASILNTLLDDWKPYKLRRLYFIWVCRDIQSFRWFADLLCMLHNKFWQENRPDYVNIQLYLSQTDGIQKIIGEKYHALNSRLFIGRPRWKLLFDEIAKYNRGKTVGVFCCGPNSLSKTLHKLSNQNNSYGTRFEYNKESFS

[10] = molecular target: NADPH oxidase 5 (Homo sapiens) (UniProt Q96PH1); experiment: compounds shifting NOX5 Amplex Red fluorescence – cell-based, HEK293-NOX5, NOX inhibitor project, primary screen (AID 1161); conditions: HEK293-NOX5, ionomycin, 45 min, higher = more signal
NADPH oxidase 5 (Homo sapiens), sequence (Q96PH1 whole entry, looked up): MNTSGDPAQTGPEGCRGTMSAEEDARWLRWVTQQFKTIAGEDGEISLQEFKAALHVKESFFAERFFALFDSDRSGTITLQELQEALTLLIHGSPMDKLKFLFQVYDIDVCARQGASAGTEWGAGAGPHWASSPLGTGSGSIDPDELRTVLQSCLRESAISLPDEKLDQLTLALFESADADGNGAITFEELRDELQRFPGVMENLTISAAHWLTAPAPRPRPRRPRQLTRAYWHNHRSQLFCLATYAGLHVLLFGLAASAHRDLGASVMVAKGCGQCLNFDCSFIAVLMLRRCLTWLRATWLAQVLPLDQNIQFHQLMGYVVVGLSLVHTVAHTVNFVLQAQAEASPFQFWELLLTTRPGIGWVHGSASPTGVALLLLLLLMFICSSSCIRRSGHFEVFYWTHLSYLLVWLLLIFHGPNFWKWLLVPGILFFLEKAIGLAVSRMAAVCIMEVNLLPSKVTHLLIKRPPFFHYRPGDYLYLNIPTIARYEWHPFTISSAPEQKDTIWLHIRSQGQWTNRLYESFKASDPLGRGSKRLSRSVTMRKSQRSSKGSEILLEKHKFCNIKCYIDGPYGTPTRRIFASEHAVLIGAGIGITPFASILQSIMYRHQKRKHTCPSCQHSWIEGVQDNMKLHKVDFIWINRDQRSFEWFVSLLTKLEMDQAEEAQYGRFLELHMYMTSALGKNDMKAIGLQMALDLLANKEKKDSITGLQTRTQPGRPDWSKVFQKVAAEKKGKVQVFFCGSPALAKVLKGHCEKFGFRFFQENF

[11] = compound effects on lung adenocarcinoma cell viability – A549, calcein-AM fluorescence, 48 h, basal, profiling panel (AID 1162); conditions: higher = more signal; note: test concentration not given here
[12] = compound effects on differentiated 3T3-L1 adipocyte viability – cell-based, 3T3-L1 adipocytes, calcein-AM fluorescence, 48 h, basal, profiling panel (AID 1163); conditions: 3T3-L1 adipocytes viability, higher = more signal; note: test concentration not given here
[13] = compound effects on hepatocellular carcinoma cell viability – HepG2, calcein-AM fluorescence, 48 h, basal, profiling panel (AID 1164); conditions: higher = more signal; note: test concentration not given here
[14] = compound effects on multiple myeloma cell viability – MM1S, calcein-AM fluorescence, 48 h, basal, profiling panel (AID 1165); conditions: higher = more signal; note: test concentration not given here
[15] = calcein-AM signal in unstimulated myeloma cells – cell-based, calcein-AM fluorescence, 48 h, PK04 Diversity Set, profiling panel (AID 1166); conditions: RPMI8226 myeloma viability, higher = more signal;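 note: cells grown under basal conditions without added stimulus; test concentration not given here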
[16] = JC-1 mitochondrial signal, unstimulated HepG2 cells – cell-based, JC-1 fluorescence, 24 h, 100 nL compound, profiling panel (AID 1167); conditions: HepG2 mitochondrial potential, higher = more signal; note: test concentration not given here
[17] = JC-1 mitochondrial signal, unstimulated adipocytes – cell-based, JC-1 fluorescence, 3T3-L1 adipocytes, 24 h, 100 nL compound, profiling panel (AID 1168); conditions: JC-1 mitochondrial fluorescence, higher = more signal, called active from +8 up or from −8 down; note: test concentration not given here
[18] = JC-1 mitochondrial signal, unstimulated myeloma cells – cell-based, JC-1 fluorescence, RPMI8226, 24 h, 100 nL compound, profiling panel (AID 1169); conditions: JC-1 mitochondrial potential fluorescence, higher = more signal; note: test concentration not given here
[19] = JC-1 mitochondrial signal, unstimulated MM1S myeloma – cell-based, JC-1 fluorescence, 24 h, 100 nL compound, profiling panel (AID 1170); conditions: MM1S mitochondrial potential, higher = more signal; note: test concentration not given here
[20] = resazurin metabolic signal in A549 cells – cell-based, resazurin fluorescence, 24 h, PK04 Diversity Set, profiling panel (AID 1171); conditions: A549 viability, higher = more signal, called active from +8 up or from −8 down; note: test concentration not given here

| SMILES | z-score [1] | composite z-score [2] | z-score [3] | z-score [4] | z-score [5] | z-score [6] | z-score [7] | z-score [8] | z-score [9] | z-score [10] | z-score [11] | z-score [12] | z-score [13] | z-score [14] | z-score [15] | z-score [16] | z-score [17] | z-score [18] | z-score [19] | z-score [20] |
| --- | --- | --- | --- | --- | --- | --- | --- | --- | --- | --- | --- | --- | --- | --- | --- | --- | --- | --- | --- | --- |
| Cc1ccccc1C(O)C1C=CC2C(=O)NC(=O)C2N1Nc1ccc(Cl)cc1Cl (stereo not given) | -1.87 (inactive) | 0.219 | 1.81 (inactive) | 1.35 (inactive) | -1.11 (inactive) | 0.975 (inactive) | -0.649 | -0.254 (inactive) | -4.79 (inactive) | -2.02 | -0.235 | -0.636 | -0.245 | -2.93 | -1.58 | -2.8 | -0.879 (inactive) | -0.153 | 0.106 | -0.8 (inactive) |
| [N-]=[N+]=Nc1ccccc1C[C@@]1(C(=O)O)N=C(c2ccc(OCCCO)cc2)O[C@@H]1c1ccccc1N=[N+]=[N-] | -0.855 (inactive) | 0.384 | 29.2 (active) | 24.7 (active) | 0.648 (inactive) | 4.53 (inactive) | 0.664 | -0.041 (inactive) | 1.17 (inactive) | 1.57 | -0.404 | -0.115 | -0.36 | -2.44 | -2.44 | -2.37 | -0.74 (inactive) | -0.56 | -0.739 | 0.13 (inactive) |
| C#C[C@@H](CC)O[Si](C#CCCCC#N)(C(C)C)C(C)C | 0.527 (inactive) | -0.117 | 1.58 (inactive) | 1.14 (inactive) | 0.186 (inactive) | 0.676 (inactive) | -0.336 | 1.03 (inactive) | -0.222 (inactive) | 1.31 | -0.533 | -0.87 | -0.168 | -3.16 | -0.501 | -0.626 | 0.117 (inactive) | -0.45 | -1.73 | -0.0413 (inactive) |
| O=C1OCCC=C[C@H]2OC34C=CCN(c5ccc(Cl)cc5)C(=O)[C@H]3N(CCCCCCO)C(=O)[C@@H]4C12 (stereo not given in full) | 1.96 (inactive) | -0.0292 | 0.769 (inactive) | 0.138 (inactive) | 1.13 (inactive) | 0.255 (inactive) | 0.551 | 1.47 (inactive) | 0.036 (inactive) | 2.61 | 1.26 | -0.043 | 1.21 | 1.69 | -1.1 | 1 | 0.335 (inactive) | -0.0541 | 1.34 | 0.97 (inactive) |
| COCC(=C=CC[C@@H](O)c1ccc(OCCO)cc1)CCO | 1.15 (inactive) | 0.0391 | 6.19 (inactive) | 0.492 (inactive) | 1.32 (inactive) | 0.381 (inactive) | 0.357 | -2.03 (inactive) | -0.406 (inactive) | -0.727 | 1.46 | 0.376 | 0.875 | 0.676 | 0.786 | 1.32 | 0.87 (inactive) | -0.756 | -1.1 | 1.12 (inactive) |
| COc1cc(NN2C(C(O)c3cc(OC)c(OC)c(OC)c3)C=CC3C(=O)N(c4ccccc4)C(=O)C32)cc(OC)c1OC (stereo not given) | -1.78 (inactive) | 1.02 | 2.73 (inactive) | -0.577 (inactive) | 1.27 (inactive) | -1.19 (inactive) | 1.07 | -3.35 (inactive) | -4.26 (inactive) | -6.87 | -0.94 | 0.641 | -0.455 | -0.881 | -0.373 | -0.132 | -0.768 (inactive) | -0.286 | -0.755 | -1.11 (inactive) |
| COc1ccc(C(O)C2C=CC3C(=O)N(c4ccccc4)C(=O)C3N2Nc2ccccc2)cc1 (stereo not given) | -1.04 (inactive) | 0.411 | 10.9 (active) | 2.15 (inactive) | 0.332 (inactive) | 1.27 (inactive) | -1.44 | -2.06 (inactive) | -3.23 (inactive) | -2.84 | -0.0572 | -0.936 | 0.204 | 0.254 | 0.0459 | -1.2 | -0.233 (inactive) | -0.402 | -0.626 | 0.117 (inactive) |
| CCOC(=O)C1=CCN(S(=O)(=O)c2ccc(C)cc2)C1c1ccccc1 (stereo not given) | -1.44 (inactive) | 0.121 | 3.1 (inactive) | 0.8 (inactive) | -0.451 (inactive) | 0.806 (inactive) | -0.489 | 0.532 (inactive) | -1.38 (inactive) | -0.86 | -0.973 | -0.205 | -0.535 | -0.455 | -1.21 | -1.62 | -0.804 (inactive) | 0.443 | -0.583 | 0.739 (inactive) |
| Cc1ccccc1C(O)C1C=CC2C(=O)N(c3ccccc3)C(=O)C2N1Nc1ccc([N+](=O)[O-])cc1 (stereo not given) | -0.467 (inactive) | 0.186 | 26.5 (active) | 11.2 (active) | 2.6 (inactive) | 1.52 (inactive) | -0.483 | -1.29 (inactive) | -3.58 (inactive) | -1.83 | -1.06 | -0.127 | -1.2 | -0.127 | -0.566 | -1.04 | -1.1 (inactive) | -0.247 | 0.585 | 0.306 (inactive) |
